In test [1] the test system is Plasmodium falciparum Sir2 (PF13_0152, Sir2A). Description: Plasmodium falciparum Sir2A binding compounds – biochemical, small-molecule microarray, 635 nm fluorescence, primary screen (AID 1098).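 Also: score merges spot fluorescence intensity with its signal-to-noise ratio.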 The conditions noted are these: fluorescence 635 nm, higher = more signal.
A short description of test [2]: probe aDKK1 binding to arrayed compounds – biochemical, biotinylated probe, 635/667 nm fluorescence, primary screen (AID 1099).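 Also: score merges 667nm spot fluorescence with signal to noise across triplicate slides.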 The settings on record: small-molecule microarray, higher = more signal.
Test [3] can be described thus: probe aCHRDL2 binding to arrayed compounds – biochemical, biotinylated probe, 635/667 nm fluorescence, primary screen (AID 1100). The conditions noted are these: small-molecule microarray, higher = more signal.
Test [4] in a line: change in splice reporter luminescence, either direction, cell-based, HEK293, spliceosome inhibition project, primary screen (AID 1101).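 Also: HEK293 cells carrying a splicing-competent luciferase reporter gene; test concentration not given here.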 The conditions noted are these: HEK293 splicing luciferase reporter, 24 h, higher = more signal, called active from +8 up or from −8 down. Background: In a reporter assay the amount or activity of a reporter protein is the signal.
Test [5] addresses Fibroblast growth factor 10 (Homo sapiens) (UniProt O15520). Description: compounds binding fibroblast growth factor 10 – biochemical, small-molecule microarray, 635 nm fluorescence, primary screen (AID 1102). The settings on record: FGF10 binding, fluorescence 635 nm, higher = more signal.
The test system of test [6] is glycogen synthase kinase-3 (GSK3A per assay name; protocol says GSK3B). The test is described as follows: compounds binding glycogen synthase kinase-3 – biochemical, small-molecule microarray, 635 nm fluorescence, GSK3A, primary screen (AID 1103). Also: the record names both GSK3A and GSK3B. The conditions noted are these: fluorescence 635 nm, higher = more signal.
The target of test [7] is Epidermal growth factor receptor (Homo sapiens) (UniProt P00533). The test is described as follows: compounds binding epidermal growth factor receptor – biochemical, small-molecule microarray, 635 nm fluorescence, primary screen (AID 1104).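 Also: score merges 667 nm emission intensity with spot signal to noise over triplicate slides.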 The conditions noted are these: EGFR binding, higher = more signal.
For test [8], the target named is Follistatin-related protein 3 (Homo sapiens) (UniProt O95633). The test is described as follows: compounds binding follistatin-related protein 3 – biochemical, small-molecule microarray, 635 nm fluorescence, primary screen (AID 1105).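 Also: score merges emission near 667 nm and signal to noise per printed spot across three slides.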 The conditions noted are these: FSTL3 binding, higher = more signal.
The target in test [9] is Dickkopf-related protein 1 (Homo sapiens) (UniProt O94907). Description: small molecules binding DKK1 protein – biochemical, small-molecule microarray, 635 nm fluorescence scan, primary screen (AID 1106).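 Also: score merges emission near 667 nm with signal to noise over three replicate slides.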 The conditions noted are these: higher = more signal.
Test [10] has as its system Inhibin beta A chain (activin A). Description: small molecules binding activin A – biochemical, small-molecule microarray, 635 nm fluorescence scan, primary screen (AID 1107).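 Also: mouse activin A protein probed at 4.33 µg/mL on printed slides; score merges bound-protein fluorescence near 667 nm with spot signal-to-noise.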 The settings on record: INHBA, higher = more signal.
The subject of test [11] is Human papillomavirus type 1a protein E7 (residues 44-93). The test is described as follows: small molecules binding HPV E7 44-93 – biochemical, small-molecule microarray, residues 44-93, 635 nm fluorescence, primary screen (AID 1108).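 Also: E7 fragment applied at 1 µg/mL in TBST for 1 h at 4 C; score combines spot fluorescence with its signal to noise ratio.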 The settings on record: fluorescence 635 nm, higher = more signal.
Test [12] is described as follows: hepatitis C replication reporter changes, two-sided – Huh7 cells, luciferase reporter, HCV replication inhibitor project, primary screen (AID 1109).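 Also: huh7 hepatoma cells harbouring a luciferase neomycin HCV replicon reporter; luciferase luminescence as measure of HCV replicon replication; test concentration not given here.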 The conditions noted are these: Huh7 HCV replicon luciferase reporter, 48 h; higher = more signal.
In test [13] the target is Left-right determination factor 2 (Homo sapiens) (UniProt O00292). Description: small molecules binding LEFTY2 protein – biochemical, small-molecule microarray, 635 nm fluorescence scan, primary screen (AID 1110). The conditions noted are these: higher = more signal.
In test [14] the target is Calmodulin-1 (Homo sapiens) (UniProt P0DP23). Description: small molecules binding calmodulin-1 with EGTA – biochemical, small-molecule microarray, Cy5-labelled CALM1, profiling panel (AID 1111).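 Also: labelled calmodulin applied in Tris saline Tween buffer holding calcium plus EGTA and DTT.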 The settings on record: Cy5-CALM1 binding fluorescence, higher = more signal.
The target is the same in test [15]. Description: small molecules binding Ca-loaded calmodulin-1 – biochemical, small-molecule microarray, Cy5-labelled CALM1, plus calcium, artefact control for SMM control-protein annotation, profiling panel (AID 1112).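 Also: score merges spot fluorescence with signal to noise from triplicate slides.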 The settings on record: Cy5-CALM1 binding fluorescence, higher = more signal.
The nature of test [16]: probe aWnt5a binding to arrayed compounds – biochemical, biotinylated probe, 635/667 nm fluorescence, primary screen (AID 1113).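 Also: score merges 667 nm fluorescence intensity with signal-to-noise per printed feature.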 The conditions noted are these: small-molecule microarray, higher = more signal.
Test [17] can be described thus: probe aShh binding to arrayed compounds – biochemical, biotinylated probe, 635/667 nm fluorescence, primary screen (AID 1114).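 Also: probe is biotin-labelled aShh protein from a stem cell growth factor screen; measures binding of labelled protein to compounds printed on the slide; score merges feature fluorescence at 667 nm with signal-to-noise.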 The settings on record: small-molecule microarray, higher = more signal.
Test [18] can be described thus: probe aNog binding to arrayed compounds – biochemical, biotinylated probe, 635/667 nm fluorescence, primary screen (AID 1115).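 Also: probe is biotinylated aNog protein used at 0.15 µg/mL for 1 h at 4 C; z-score combines 667 nm fluorescence of each spot with its signal to noise.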 The settings on record: small-molecule microarray, higher = more signal.
The target in test [19] is Torsin-1A-interacting protein 1 (Homo sapiens) (UniProt Q5JTV8). The test is described as follows: compound microarray binding of lysate hLAP1 – cell lysate, small-molecule microarray, COS7 lysate, 635/667 nm fluorescence, primary screen (AID 1116). The conditions noted are these: 635 nm fluorescence, higher = more signal.
The target in test [20] is Alpha-bungarotoxin (Bungarus multicinctus) (UniProt P60615). Description: compounds binding labelled alpha-BTX control protein – biochemical, small-molecule microarray, Alexa647 label, 635/667 nm fluorescence, artefact control for SMM control protein annotation, profiling panel (AID 1117). The conditions noted are these: alpha-BTX-A647 binding fluorescence, higher = more signal.

The source made the active and inactive calls.

Chain of Left-right determination factor 2 (Homo sapiens) (O00292 whole entry, looked up): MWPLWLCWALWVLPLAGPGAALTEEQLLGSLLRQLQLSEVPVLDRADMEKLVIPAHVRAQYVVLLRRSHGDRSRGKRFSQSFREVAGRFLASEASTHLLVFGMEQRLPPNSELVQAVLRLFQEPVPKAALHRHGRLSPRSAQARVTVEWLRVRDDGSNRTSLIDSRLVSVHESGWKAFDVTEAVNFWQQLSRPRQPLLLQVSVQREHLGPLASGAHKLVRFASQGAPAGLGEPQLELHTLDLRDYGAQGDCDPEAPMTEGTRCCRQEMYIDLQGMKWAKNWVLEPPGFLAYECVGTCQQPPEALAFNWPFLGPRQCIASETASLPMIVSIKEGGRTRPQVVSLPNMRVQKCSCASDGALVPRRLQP
Chain of Follistatin-related protein 3 (Homo sapiens) (O95633 whole entry, looked up): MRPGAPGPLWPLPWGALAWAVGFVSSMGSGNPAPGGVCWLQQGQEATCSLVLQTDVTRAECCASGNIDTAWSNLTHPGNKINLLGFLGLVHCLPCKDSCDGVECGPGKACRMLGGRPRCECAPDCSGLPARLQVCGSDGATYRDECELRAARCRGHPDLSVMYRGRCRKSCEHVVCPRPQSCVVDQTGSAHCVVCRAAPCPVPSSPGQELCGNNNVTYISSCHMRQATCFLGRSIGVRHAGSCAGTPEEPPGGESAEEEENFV
Chain of Dickkopf-related protein 1 (Homo sapiens) (O94907 whole entry, looked up): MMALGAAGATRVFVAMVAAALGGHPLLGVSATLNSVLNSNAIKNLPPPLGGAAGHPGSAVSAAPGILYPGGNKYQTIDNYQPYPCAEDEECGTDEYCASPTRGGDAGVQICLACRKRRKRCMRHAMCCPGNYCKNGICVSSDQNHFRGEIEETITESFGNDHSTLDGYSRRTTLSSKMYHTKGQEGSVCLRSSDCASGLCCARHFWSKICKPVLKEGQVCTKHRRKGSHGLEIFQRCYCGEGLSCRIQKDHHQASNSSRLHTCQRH
Chain of Torsin-1A-interacting protein 1 (Homo sapiens) (Q5JTV8 whole entry, looked up): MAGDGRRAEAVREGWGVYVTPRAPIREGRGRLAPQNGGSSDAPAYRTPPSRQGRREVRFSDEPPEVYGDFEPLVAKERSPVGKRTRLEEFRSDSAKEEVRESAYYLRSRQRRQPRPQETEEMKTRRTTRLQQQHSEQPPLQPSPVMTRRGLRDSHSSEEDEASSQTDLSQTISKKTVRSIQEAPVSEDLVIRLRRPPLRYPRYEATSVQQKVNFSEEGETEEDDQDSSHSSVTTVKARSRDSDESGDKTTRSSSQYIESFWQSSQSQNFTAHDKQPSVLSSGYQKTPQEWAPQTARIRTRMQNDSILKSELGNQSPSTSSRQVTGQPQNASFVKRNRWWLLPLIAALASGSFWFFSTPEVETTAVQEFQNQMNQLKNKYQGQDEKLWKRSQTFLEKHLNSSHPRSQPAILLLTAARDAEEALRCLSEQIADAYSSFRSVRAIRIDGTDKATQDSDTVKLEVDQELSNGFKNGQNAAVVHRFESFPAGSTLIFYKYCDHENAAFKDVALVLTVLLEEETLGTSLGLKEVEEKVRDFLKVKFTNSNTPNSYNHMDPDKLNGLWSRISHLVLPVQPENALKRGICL
Chain of Alpha-bungarotoxin (Bungarus multicinctus) (P60615 whole entry, looked up): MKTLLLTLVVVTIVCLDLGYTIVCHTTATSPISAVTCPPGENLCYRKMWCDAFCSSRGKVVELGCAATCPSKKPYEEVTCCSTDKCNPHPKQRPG
Chain of Epidermal growth factor receptor (Homo sapiens) (P00533 whole entry, looked up): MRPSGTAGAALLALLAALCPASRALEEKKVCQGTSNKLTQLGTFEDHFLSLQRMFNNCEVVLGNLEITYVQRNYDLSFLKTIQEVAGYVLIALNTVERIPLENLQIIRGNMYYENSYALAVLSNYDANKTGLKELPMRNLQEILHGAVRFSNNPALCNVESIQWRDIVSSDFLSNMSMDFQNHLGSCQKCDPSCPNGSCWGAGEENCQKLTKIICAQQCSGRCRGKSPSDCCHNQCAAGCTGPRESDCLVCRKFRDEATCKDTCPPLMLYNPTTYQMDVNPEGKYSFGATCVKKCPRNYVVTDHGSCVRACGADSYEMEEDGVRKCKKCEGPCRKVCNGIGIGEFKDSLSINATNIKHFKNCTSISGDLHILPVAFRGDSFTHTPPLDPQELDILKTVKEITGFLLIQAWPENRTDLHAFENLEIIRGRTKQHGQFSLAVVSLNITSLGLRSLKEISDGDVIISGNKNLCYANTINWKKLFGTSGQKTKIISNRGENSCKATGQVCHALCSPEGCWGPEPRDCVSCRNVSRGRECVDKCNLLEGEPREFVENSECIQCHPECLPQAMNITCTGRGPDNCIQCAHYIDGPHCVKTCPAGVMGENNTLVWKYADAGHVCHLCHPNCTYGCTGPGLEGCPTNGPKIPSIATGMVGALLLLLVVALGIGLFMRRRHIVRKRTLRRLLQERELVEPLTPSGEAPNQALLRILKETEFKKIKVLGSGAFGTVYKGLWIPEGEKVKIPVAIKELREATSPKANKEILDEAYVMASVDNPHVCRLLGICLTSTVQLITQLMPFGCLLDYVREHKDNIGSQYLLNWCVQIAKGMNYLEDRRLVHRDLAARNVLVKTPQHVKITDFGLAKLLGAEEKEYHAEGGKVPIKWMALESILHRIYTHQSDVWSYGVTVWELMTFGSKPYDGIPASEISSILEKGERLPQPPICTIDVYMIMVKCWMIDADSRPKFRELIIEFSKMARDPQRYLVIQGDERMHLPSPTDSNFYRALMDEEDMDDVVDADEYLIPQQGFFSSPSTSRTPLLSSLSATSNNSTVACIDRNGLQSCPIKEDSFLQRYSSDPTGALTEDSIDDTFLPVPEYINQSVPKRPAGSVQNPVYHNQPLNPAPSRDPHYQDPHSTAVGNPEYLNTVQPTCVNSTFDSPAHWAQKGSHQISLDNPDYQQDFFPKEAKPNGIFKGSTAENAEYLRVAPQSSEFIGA
Chain of Fibroblast growth factor 10 (Homo sapiens) (O15520 whole entry, looked up): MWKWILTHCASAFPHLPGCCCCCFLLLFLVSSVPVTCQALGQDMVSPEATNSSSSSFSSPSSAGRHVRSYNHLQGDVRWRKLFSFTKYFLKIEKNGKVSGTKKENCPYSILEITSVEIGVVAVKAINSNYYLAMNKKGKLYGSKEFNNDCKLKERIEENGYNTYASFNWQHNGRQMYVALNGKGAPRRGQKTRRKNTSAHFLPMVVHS

Turning to `C=CCNC(=O)[C@@H]1[C@H]2C(=O)O[C@H](c3ccccc3)[C@H](c3ccccc3)N2[C@H](c2ccc(O)cc2)[C@@]12C(=O)N(C(=O)OCCOC)c1ccc(C#CCC(C(=O)OC)C(=O)OC)cc12`, the composite z-score was 0.533 in [1]; -0.0333 in [2]; 0.0912 in test [3]; 1.17 in test [5]; 0.611 in test [6]; 0.408 in [7]. For the same compound, the composite z-score was determined as 1 in test [8]; 0.493 in test [9]; 0.273 in test [10]; 1.39 in [11]; 0.434 in test [13]; 0.635 in test [14]. The composite z-score was 0.0394 in [15]; -0.001 in test [16]; 0.151 in test [17]; -0.1 in [18]; 1.42 in test [19]; 1.11 in test [20]. In addition, the z-score is 0.942 (inactive) in [4] and -0.598 in [12].

On to `COCCCNC(=O)[C@@]1(c2ccc([N+](=O)[O-])cc2)CC(=O)N(C2CCCCC2)[C@@H]1c1ccc(CO)cc1I`, for which the composite z-score was 1.62 in test [1]; 0.0269 in test [2]; 0.64 in test [3]; 0.453 in test [5]; 1.16 in [6]; -0.323 in test [7]. Further, the composite z-score in test [8] was 0.102; in test [9] it was -0.582; in test [10], 0.717; in [11] it was -0.191; in test [13] it was -0.199; in test [14] it was 0.582. For the same compound, the composite z-score in test [15] was -0.0952; in [16] it was -0.0051; in [17], -0.0904; in test [18] it was 0.968; in [19] it was 1.17; in test [20], 0.302. For the same compound, the z-score in test [4] is -1.1 (inactive); in test [12], -1.9.

For `Cc1ccc(S[C@]2(C(=O)NC(C)C)CC(=O)N(Cc3ccccc3)[C@@H]2c2ccc(CO)cc2)cc1`, the composite z-score is 0.0089 in test [1]; 0.108 in test [2]; 0.915 in test [3]; -1.18 in [5]; -1.34 in [6]; -1.01 in [7]. Also, the composite z-score in [8] is -0.363; in test [9] it was -1.51; in [10] it was 0.159; in [11] it was -0.905; in test [13], -1.82; in test [14], -0.0379. The composite z-score in [15] is 0.175; in [16], -0.124; in [17], -0.2; in test [18] it was 0.0258; in [19], -0.142; in [20] it was 0.329. The z-score in test [4] is -0.538 (inactive); in [12], -1.36.

For `COCCOC(=O)N1C(=O)[C@@]2(c3cc(C#CCC(C(=O)OC)C(=O)OC)ccc31)[C@H](c1ccc(O)cc1)N1[C@H](c3ccccc3)[C@H](c3ccccc3)OC(=O)[C@H]1[C@@H]2C(=O)N1CCc2cc(OC)c(OC)cc2C1`, the composite z-score was 1.21 in test [1]; -0.149 in [2]; 0.131 in [3]; 1.09 in test [5]; 1.08 in test [6]; 0.294 in [7]. The composite z-score was 0.728 in test [8]; 0.384 in test [9]; 0.0348 in [10]; 0.438 in [11]; 1.04 in [13]; 0.505 in [14]. Besides, the composite z-score was 0.781 in test [15]; 0.0215 in test [16]; 0.0898 in [17]; -0.366 in test [18]; 1.54 in test [19]; 1.36 in test [20]. Moreover, the z-score in [4] was 0.0333 (inactive); in [12], -0.284.

For the compound `COc1ccc([Si](C)(C)[C@@H]2[C@@H](CC(=O)N3CCC[C@H]3CO)O[C@]3(C(=O)N(Cc4cccc(N5C(=O)c6cccc7cccc5c67)c4)c4ccccc43)[C@H]2C)cc1`, the composite z-score was 1.22 in test [1]; -0.164 in test [2]; 0.0325 in [3]; 0.415 in test [5]; 0.0816 in [6]; 0.192 in test [7]. Also, the composite z-score was determined as 0.402 in test [8]; 0.655 in test [9]; 0.608 in test [10]; 1.29 in test [11]; 0.456 in test [13]; 1.15 in test [14]. The composite z-score in test [15] is -0.226; in test [16], -0.108; in test [17] it was -0.0793; in test [18], -0.458; in test [19], 2.23; in [20] it was 0.669. For the same compound, the z-score in [4] is -0.134 (inactive); in test [12], -2.11.

(Values after PubChem BioAssay.)
